Key:
Assay in all cases: DAPPL (digital affinity profiling via proximity ligation, sequencing); 10 mM Tris-HCl pH 7.5, 50 mM NaCl, 1 mM DTT, 4% glycerol, room temperature, 30 min; GST-TFs on glutathione beads, 16-mer random dsDNA library, 0.1% formaldehyde crosslink after washing; high values mean tight binding
[1] = target: T1, FLI1 (Homo sapiens, UniProt Q01543 1-452); conditions: protein: recombinant; tags: N-terminal GST; dsDNA, one strand shown
T1 sequence: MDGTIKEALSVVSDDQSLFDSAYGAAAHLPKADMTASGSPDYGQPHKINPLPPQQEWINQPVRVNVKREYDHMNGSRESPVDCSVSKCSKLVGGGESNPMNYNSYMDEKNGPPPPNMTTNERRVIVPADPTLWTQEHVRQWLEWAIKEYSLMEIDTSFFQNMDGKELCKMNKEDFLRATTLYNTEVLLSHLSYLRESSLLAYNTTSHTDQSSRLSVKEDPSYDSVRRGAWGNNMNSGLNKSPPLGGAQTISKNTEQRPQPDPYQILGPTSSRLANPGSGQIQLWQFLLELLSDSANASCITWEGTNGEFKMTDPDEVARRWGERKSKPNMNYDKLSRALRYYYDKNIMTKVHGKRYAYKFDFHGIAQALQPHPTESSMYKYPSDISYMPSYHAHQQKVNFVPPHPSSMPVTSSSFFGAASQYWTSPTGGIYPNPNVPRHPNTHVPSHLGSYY
Outline: (§1)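 Sequencing on an Illumina NextSeq500 followed washing, crosslinking with 0.1% formaldehyde, proximity ligation (BsaI/T4 ligase, 1 h, 37 °C) and PCR amplification of pools that had been incubated for 30 min at room temperature with 200 nmole of a random double-stranded 16-mer DNA library in Tris/NaCl/DTT/glycerol buffer. Each pool held DNA-barcoded human transcription factors, expressed in yeast as GST fusions and captured on glutathione beads, plus a tag-only sample. Binding signal is a hexamer's read frequency for a factor divided by its frequency in the tag-only sample.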

[2] = target: T2, ELK1 (Homo sapiens, UniProt P19419 1-428); conditions: protein: recombinant; tags: N-terminal GST; dsDNA, one strand shown
T2 sequence: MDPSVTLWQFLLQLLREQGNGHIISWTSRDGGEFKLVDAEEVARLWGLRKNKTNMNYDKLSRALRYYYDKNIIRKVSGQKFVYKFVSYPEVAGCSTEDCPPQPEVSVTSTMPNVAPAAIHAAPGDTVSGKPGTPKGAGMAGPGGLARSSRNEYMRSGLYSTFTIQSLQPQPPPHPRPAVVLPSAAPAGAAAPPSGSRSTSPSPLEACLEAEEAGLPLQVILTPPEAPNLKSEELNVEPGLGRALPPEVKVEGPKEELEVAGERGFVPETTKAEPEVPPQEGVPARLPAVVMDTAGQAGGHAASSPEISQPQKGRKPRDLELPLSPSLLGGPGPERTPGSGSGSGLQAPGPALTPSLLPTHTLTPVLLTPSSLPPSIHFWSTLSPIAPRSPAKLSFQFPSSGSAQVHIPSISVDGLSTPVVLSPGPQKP
Outline: as §1

[3] = target: T3, GABPA (Homo sapiens, UniProt Q06546 1-454); conditions: protein: recombinant; tags: N-terminal GST; dsDNA, one strand shown
T3 sequence: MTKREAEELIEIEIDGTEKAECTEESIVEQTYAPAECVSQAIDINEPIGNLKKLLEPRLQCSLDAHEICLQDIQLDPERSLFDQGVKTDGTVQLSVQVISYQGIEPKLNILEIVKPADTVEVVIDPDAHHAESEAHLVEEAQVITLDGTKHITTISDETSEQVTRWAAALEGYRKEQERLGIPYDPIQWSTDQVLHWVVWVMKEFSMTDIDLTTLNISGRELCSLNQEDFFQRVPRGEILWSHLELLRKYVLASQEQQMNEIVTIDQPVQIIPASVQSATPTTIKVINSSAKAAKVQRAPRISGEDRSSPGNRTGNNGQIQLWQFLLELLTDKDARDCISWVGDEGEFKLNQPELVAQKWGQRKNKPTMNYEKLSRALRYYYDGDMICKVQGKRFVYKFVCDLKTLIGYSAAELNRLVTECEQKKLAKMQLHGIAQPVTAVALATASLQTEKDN
Outline: as §1

[4] = target: T4, ERG (Homo sapiens, UniProt P11308 1-479); conditions: protein: recombinant; tags: N-terminal GST; dsDNA, one strand shown
T4 sequence: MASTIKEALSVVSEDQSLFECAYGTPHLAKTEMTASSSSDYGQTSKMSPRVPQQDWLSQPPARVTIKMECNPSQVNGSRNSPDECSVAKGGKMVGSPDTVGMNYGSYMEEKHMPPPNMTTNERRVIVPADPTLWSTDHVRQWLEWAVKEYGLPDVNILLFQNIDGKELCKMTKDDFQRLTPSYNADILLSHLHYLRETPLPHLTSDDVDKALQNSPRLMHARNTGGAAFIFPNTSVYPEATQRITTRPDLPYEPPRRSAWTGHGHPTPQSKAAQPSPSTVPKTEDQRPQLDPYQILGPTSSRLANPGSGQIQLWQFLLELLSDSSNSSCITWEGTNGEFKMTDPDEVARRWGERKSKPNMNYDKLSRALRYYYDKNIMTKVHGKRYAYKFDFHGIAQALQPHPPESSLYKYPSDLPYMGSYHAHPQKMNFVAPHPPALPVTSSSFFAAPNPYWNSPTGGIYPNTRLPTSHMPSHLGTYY
Outline: as §1

[5] = target: ELF1 (Homo sapiens, UniProt P32519 1-619); conditions: protein: recombinant; tags: N-terminal GST; dsDNA, one strand shown
ELF1, sequence (P32519 whole entry): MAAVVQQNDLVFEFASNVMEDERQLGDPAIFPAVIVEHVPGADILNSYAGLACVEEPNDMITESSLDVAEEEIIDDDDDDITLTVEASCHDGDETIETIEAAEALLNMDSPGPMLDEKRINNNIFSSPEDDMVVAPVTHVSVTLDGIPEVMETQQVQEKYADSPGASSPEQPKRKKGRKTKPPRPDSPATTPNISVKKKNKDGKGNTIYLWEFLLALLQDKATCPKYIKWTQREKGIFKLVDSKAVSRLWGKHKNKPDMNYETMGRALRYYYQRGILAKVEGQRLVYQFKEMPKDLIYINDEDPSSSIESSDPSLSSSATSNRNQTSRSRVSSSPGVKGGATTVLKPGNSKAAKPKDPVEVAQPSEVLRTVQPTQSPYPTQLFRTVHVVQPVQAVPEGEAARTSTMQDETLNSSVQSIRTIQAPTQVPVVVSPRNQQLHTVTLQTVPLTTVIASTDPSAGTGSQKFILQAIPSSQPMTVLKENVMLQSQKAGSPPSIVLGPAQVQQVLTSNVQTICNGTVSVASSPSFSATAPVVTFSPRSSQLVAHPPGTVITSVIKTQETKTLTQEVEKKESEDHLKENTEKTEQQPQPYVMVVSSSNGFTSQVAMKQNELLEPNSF
Outline: as §1

[6] = target: T5, EHF (Homo sapiens, UniProt Q9NZC4 1-300); conditions: protein: recombinant; tags: N-terminal GST; dsDNA, one strand shown
T5 sequence: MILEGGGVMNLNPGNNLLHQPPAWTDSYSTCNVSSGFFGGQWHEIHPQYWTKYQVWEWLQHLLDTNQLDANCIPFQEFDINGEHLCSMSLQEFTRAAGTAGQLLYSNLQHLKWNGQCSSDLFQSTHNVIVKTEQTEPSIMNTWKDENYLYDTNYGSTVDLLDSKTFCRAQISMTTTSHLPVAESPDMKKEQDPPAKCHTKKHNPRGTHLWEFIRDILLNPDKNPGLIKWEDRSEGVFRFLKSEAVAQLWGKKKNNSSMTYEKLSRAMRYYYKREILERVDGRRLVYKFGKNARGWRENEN
Outline: as §1

[7] = target: SPI1 (Homo sapiens, UniProt P17947 1-270); conditions: protein: recombinant; tags: N-terminal GST; dsDNA, one strand shown
Outline: as §1

[8] = target: SPIB (Homo sapiens, UniProt Q01892 1-262); conditions: protein: recombinant; tags: N-terminal GST; dsDNA, one strand shown
SPIB, sequence (Q01892 whole entry): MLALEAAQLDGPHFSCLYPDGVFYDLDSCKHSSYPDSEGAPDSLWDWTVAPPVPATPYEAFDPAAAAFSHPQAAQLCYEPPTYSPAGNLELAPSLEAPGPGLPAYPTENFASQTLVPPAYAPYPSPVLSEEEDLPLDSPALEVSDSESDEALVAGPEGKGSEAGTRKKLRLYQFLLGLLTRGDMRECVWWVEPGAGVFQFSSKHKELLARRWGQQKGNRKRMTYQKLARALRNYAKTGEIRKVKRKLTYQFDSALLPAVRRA
Outline: as §1

[9] = target: T6, ELK3 (Homo sapiens, UniProt P41970 1-407); conditions: protein: recombinant; tags: N-terminal GST; dsDNA, one strand shown
T6 sequence: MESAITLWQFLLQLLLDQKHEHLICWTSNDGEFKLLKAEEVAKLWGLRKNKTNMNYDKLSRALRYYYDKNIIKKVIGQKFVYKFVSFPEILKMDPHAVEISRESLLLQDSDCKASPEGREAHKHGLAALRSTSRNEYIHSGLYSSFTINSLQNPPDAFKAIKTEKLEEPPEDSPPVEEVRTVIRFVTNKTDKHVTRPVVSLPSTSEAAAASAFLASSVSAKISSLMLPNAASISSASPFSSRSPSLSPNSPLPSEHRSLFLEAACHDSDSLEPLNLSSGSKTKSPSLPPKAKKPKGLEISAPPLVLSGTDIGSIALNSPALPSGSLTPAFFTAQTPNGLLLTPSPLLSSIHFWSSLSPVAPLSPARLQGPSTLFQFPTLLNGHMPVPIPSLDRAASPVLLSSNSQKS
Outline: as §1

[10] = target: T7, FEV (Homo sapiens, UniProt Q99581 1-238); conditions: protein: recombinant; tags: N-terminal GST; dsDNA, one strand shown
T7 sequence: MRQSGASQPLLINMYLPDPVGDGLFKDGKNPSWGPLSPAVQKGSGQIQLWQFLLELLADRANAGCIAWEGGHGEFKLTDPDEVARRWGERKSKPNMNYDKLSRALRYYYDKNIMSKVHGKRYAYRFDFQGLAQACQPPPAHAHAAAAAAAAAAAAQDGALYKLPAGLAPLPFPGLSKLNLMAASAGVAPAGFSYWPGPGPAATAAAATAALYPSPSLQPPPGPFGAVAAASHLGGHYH
Outline: as §1

[11] = target: ETV5 (Homo sapiens, UniProt P41161 1-510); conditions: protein: recombinant; tags: N-terminal GST; dsDNA, one strand shown
ETV5, sequence (P41161 whole entry): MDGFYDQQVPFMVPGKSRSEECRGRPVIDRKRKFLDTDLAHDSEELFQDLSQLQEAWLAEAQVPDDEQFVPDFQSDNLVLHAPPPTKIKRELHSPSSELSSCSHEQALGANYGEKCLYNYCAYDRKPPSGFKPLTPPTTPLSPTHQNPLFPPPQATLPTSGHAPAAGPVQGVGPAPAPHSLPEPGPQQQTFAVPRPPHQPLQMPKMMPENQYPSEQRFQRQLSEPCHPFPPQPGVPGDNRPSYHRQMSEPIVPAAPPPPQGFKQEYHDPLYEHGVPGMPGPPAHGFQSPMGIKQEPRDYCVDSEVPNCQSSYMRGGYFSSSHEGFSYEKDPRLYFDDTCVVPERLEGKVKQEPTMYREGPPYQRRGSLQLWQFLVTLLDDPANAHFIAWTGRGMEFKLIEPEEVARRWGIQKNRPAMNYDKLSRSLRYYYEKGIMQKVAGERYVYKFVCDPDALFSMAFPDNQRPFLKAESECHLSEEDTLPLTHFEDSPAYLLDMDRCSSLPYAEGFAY
Outline: as §1

[12] = target: HSF1 (Homo sapiens, UniProt Q00613 1-529); conditions: protein: recombinant; tags: N-terminal GST; chain copies: 3; dsDNA, one strand shown
HSF1, sequence (Q00613 whole entry): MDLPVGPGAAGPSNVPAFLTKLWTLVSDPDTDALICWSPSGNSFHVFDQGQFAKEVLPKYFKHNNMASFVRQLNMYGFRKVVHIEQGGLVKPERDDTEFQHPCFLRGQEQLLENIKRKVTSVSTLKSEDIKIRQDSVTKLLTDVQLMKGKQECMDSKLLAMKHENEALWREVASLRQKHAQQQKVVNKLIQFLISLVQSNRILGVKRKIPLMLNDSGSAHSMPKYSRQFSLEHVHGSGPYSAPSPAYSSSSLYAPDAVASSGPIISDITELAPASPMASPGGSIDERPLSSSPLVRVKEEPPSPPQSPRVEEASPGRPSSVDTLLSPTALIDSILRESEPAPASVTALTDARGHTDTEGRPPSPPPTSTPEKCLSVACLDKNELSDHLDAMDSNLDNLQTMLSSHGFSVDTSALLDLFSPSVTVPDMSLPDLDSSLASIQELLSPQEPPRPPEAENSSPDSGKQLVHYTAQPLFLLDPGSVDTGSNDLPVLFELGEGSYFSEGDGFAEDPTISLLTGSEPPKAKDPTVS
Outline: as §1

[13] = target: T8, SPIC (Homo sapiens, UniProt Q8N5J4 1-248); conditions: protein: recombinant; tags: N-terminal GST; dsDNA, one strand shown
T8 sequence: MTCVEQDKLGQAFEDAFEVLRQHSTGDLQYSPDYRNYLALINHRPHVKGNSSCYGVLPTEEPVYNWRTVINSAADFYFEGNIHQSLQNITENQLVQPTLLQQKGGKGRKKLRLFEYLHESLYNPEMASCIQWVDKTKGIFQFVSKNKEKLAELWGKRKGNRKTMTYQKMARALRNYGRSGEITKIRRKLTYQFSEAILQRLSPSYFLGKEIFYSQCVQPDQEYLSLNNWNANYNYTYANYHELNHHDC
Outline: as §1

[14] = target: ELF4 (Homo sapiens, UniProt Q99607 1-663); conditions: protein: recombinant; tags: N-terminal GST; dsDNA, one strand shown
ELF4, sequence (Q99607 whole entry): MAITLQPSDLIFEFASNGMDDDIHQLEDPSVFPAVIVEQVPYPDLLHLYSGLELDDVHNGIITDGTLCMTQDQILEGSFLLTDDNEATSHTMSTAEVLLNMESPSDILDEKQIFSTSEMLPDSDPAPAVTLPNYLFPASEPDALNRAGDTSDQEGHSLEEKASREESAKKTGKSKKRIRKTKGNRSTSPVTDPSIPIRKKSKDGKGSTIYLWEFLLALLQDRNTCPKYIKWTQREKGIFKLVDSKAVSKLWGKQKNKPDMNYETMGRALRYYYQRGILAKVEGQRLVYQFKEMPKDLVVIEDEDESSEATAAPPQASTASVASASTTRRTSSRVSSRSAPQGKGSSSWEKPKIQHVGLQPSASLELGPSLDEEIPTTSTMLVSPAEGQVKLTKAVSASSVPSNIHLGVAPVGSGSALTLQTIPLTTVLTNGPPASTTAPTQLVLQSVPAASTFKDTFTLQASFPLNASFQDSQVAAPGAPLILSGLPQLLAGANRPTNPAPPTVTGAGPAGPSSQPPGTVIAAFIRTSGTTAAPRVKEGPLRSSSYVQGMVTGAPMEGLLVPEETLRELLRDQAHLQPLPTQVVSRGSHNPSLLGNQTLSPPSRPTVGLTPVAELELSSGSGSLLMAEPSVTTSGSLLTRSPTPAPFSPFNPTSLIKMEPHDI
Outline: as §1

[15] = target: T9, ELK4 (Homo sapiens, UniProt P28324-2 1-405); conditions: protein: recombinant; tags: N-terminal GST; dsDNA, one strand shown
T9 sequence: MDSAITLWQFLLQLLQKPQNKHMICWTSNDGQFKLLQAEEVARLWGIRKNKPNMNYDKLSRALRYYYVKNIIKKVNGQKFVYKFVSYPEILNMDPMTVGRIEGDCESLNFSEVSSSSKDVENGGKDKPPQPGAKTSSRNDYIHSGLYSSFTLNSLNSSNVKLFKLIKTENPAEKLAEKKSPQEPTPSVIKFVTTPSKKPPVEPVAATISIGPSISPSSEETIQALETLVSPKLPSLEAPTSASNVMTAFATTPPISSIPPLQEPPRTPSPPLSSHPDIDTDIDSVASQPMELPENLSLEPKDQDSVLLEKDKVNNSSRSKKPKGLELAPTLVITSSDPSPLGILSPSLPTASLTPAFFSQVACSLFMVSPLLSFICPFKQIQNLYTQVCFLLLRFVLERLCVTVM
Outline: as §1

[16] = target: T10, ETV2 (Homo sapiens, UniProt O00321 1-342); conditions: protein: recombinant; tags: N-terminal GST; dsDNA, one strand shown
T10 sequence: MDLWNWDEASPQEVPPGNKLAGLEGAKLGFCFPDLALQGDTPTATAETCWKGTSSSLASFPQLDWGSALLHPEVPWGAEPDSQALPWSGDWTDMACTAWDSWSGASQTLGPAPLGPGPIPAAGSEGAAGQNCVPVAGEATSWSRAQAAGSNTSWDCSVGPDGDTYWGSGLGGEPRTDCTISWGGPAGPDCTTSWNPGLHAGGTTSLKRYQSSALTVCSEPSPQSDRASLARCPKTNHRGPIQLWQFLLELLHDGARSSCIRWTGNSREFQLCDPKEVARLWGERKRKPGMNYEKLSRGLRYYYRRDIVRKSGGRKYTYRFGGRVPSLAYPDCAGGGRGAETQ
Outline: as §1

[17] = target: T11, ELF3 (Homo sapiens, UniProt P78545 1-371); conditions: protein: recombinant; tags: N-terminal GST; dsDNA, one strand shown
T11 sequence: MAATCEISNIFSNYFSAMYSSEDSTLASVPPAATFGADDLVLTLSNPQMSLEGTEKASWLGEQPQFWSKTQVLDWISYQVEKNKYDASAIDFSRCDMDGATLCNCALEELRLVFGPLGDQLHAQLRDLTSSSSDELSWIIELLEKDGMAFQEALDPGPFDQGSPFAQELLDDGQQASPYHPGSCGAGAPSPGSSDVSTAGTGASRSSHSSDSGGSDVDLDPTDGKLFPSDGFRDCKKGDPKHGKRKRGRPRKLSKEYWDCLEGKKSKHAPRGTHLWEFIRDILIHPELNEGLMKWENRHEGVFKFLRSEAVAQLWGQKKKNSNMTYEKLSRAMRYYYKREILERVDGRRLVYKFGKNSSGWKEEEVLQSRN
Outline: as §1

[18] = target: CRX (Homo sapiens, UniProt O43186 1-299); conditions: protein: recombinant; tags: N-terminal GST; dsDNA, one strand shown
CRX, sequence (O43186 whole entry): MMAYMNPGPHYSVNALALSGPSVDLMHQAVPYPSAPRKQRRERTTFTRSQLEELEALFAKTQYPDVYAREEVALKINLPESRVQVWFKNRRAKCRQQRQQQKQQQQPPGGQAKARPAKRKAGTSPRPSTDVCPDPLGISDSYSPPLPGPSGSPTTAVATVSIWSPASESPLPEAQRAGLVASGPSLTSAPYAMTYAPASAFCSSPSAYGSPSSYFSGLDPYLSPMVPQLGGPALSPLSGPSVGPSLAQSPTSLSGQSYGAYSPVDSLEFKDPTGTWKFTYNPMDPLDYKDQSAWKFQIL
Outline: as §1

[19] = target: ETV1 (Homo sapiens, UniProt P50549 1-477); conditions: protein: recombinant; tags: N-terminal GST; dsDNA, one strand shown
ETV1, sequence (P50549 whole entry): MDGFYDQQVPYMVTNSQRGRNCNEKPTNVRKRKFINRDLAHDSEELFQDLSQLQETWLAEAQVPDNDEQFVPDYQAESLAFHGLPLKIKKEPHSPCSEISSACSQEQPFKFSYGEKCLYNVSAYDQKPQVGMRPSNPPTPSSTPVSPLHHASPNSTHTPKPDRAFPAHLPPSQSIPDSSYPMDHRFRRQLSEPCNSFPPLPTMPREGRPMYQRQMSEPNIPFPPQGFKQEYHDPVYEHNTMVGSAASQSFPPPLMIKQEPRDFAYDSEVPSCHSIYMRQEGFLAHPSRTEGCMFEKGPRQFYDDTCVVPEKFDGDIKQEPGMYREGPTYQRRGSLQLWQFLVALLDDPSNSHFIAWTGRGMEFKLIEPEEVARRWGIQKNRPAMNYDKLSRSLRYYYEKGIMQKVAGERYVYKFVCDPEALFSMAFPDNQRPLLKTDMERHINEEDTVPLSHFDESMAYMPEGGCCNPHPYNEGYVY
Outline: as §1

TTTCTC
binding signal [1]: 1.64 fold enrichment (6-mer frequency, TF over GST control) | binding signal [2]: 1.66 fold enrichment (6-mer frequency, TF over GST control) | binding signal [3]: 1.58 fold enrichment (6-mer frequency, TF over GST control) | binding signal [4]: 1.54 fold enrichment (6-mer frequency, TF over GST control) | binding signal [5]: 1.62 fold enrichment (6-mer frequency, TF over GST control) | binding signal [6]: 1.59 fold enrichment (6-mer frequency, TF over GST control) | binding signal [7]: 1.7 fold enrichment (6-mer frequency, TF over GST control) | binding signal [8]: 1.63 fold enrichment (6-mer frequency, TF over GST control) | binding signal [9]: 1.46 fold enrichment (6-mer frequency, TF over GST control) | binding signal [10]: 1.52 fold enrichment (6-mer frequency, TF over GST control) | binding signal [11]: 1.53 fold enrichment (6-mer frequency, TF over GST control) | binding signal [12]: 2.63 fold enrichment (6-mer frequency, TF over GST control) | binding signal [13]: 1.55 fold enrichment (6-mer frequency, TF over GST control) | binding signal [14]: 1.6 fold enrichment (6-mer frequency, TF over GST control) | binding signal [15]: 1.78 fold enrichment (6-mer frequency, TF over GST control) | binding signal [16]: 1.65 fold enrichment (6-mer frequency, TF over GST control) | binding signal [17]: 1.86 fold enrichment (6-mer frequency, TF over GST control) | binding signal [18]: 1.67 fold enrichment (6-mer frequency, TF over GST control) | binding signal [19]: 1.46 fold enrichment (6-mer frequency, TF over GST control)

Source: article PMC7862700, “An all-to-all approach to the identification of sequence-specific readers for epigenetic DNA modifications on cytosine”
